Our source for the Potency and IC50 (viability decrease) values is PubChem BioAssay (NCATS).

Records with an inconclusive call do not appear. The source made the active and inactive calls. The call rests on the fitted dose curve; in most records, active means well fitted curve in the direction sought with a large enough effect; inconclusive means small, poorly fitted or top-dose-only effect, or another doubt; inactive means no such curve, though single readings can be large; an effect the other way counts as inactive or inconclusive. Where a SMILES comes first, the peptide text is derived from it. Non-standard residues stand in square brackets, D forms with d. Residues, ends and D or L forms follow the SMILES beside them. Bridges are numbered along the chain shown (N, C = ends). [ ]: non-standard residue; d: D form. The star is where a group is joined. Dab(CH2SO3H) = N[C@@H](CCNCS(=O)(=O)O)C(=O)O; X3 = CC[C@@H](C)CCCCC(=O)*; Orn = NCCC[C@H](N)C(=O)O; Dab = NCC[C@H](N)C(=O)O

A short description of assay [1]: qHTS assay to identify small molecule inhibitors of chordoma cells - UCH-2 (AID 1259356). Further: potency means the concentration at half of the fitted maximal effect. In general terms: qHTS replaces the single test concentration by a dilution series.
Assay [2] is described as follows: P-glycoprotein substrates identified in KB-8-5-11 adenocarcinoma cell line, qHTS therapeutic library screen (AID 1346987). Further: nearly all actives have a fitted effect of over 65% in size. Further: potency means the concentration at half of the fitted maximal effect. A digest of the protocol: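 KB-8-5-11, a colchicine-selected P-gp-overexpressing KB-3-1 subline, was grown without colchicine for the assay. Cells were seeded at 500 cells/well, dosed in concentration-response and incubated 72 h at 37 degree C, 5% CO2. Viability was read by CellTiter-Glo luminescence.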

Assay [3] is described as follows: Identifying Small Molecule Inhibitors of Pancreatic Cancer Stem Cells (A2780, Spheroid) (AID 1259357).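 Further: compound exposure lasted 48 h before the ATP luminescence read.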 Further: potency means the concentration at half of the fitted maximal effect. Particulars: Potency: A2780 spheroid viability. Summed up: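 Spheroids grown 14 days in stem cell media on nonadherent hydrogel before screening; cells attached 4 h, then compound exposure 48 h at 37C, 5% CO2. CellTiter-Glo luminescence normalized to DMSO (no inhibition) and no-cell wells (full inhibition).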

A short description of assay [4]: Identifying Small Molecule Inhibitors of Pancreatic Cancer Stem Cells (Panc1, Spheroid) (AID 1259359).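 Further: potency means the concentration at half of the fitted maximal effect; compound exposure lasted 48 h before reading.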 A digest of the protocol:
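Luminescent ATP readout (CellTiter-Glo) quantifies surviving cells after a 48 h drug incubation. Normalization uses DMSO wells as no inhibition and media-only wells as full inhibition; bortezomib served as positive control.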

Assay [5] is described as follows: Identifying Small Molecule Inhibitors of Pancreatic Cancer Stem Cells (A278, Adherent) (AID 1259361). Further: nearly all actives have a fitted effect of over 35% in size. A digest of the protocol: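 Monolayer and spheroid cultures are compared. Spheroids form over 14 days in stem cell medium on hydrogel-coated low-attachment plates, then are exposed to compound for 48 h before CellTiter-Glo luminescence.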
Assay [6] can be described thus: Identifying Small Molecule Inhibitors of Pancreatic Cancer Stem Cells (Panc1, Adherent) (AID 1259362). Further: potency means the concentration at half of the fitted maximal effect. The settings on record: Potency: viability. A digest of the protocol: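 Spheroids grown 14 days in stem cell media on hydrogel-coated nonadherent plates; 2D lines seeded directly. Compounds added after 4 h attachment, 48 h at 37C, 5% CO2; CellTiter-Glo luminescence normalized to DMSO (no inhibition) and no-cell wells (full inhibition).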

On to `CCCCCCCC(=O)O`, for which the Potency result in assay [1] and in assay [2] was “inactive” in each case.
With `CC(=O)OCC(=O)[C@@]12OC3(CCCC3)O[C@@H]1C[C@H]1[C@@H]3CCC4=CC(=O)C=C[C@]4(C)[C@@]3(F)[C@@H](O)C[C@@]12C`, the Potency entry in assay [1] and in assay [2] was “inactive” each time.
As to `CC[C@H]1OC(=O)C[C@@H](O)[C@H](C)[C@@H](O[C@@H]2O[C@H](C)[C@@H](O)[C@H](N(C)C)[C@H]2O)[C@@H](CCN2C[C@H](C)C[C@H](C)C2)C[C@@H](C)C(=O)/C=C/C(C)=C/[C@@H]1CO[C@@H]1O[C@H](C)[C@@H](O)[C@@H](OC)[C@H]1OC`, the Potency result in assay [1] and in assay [2] was “inactive” throughout.
As to `C=C(NC(=O)C(=C)NC(=O)c1csc(C2=N[C@@H]3c4csc(n4)[C@H]4NC(=O)c5csc(n5)[C@H]([C@](C)(O)[C@@H](C)O)NC(=O)[C@H]5CSC(=N5)C(=CC)NC(=O)C([C@@H](C)O)NC(=O)c5csc(n5)[C@]3(CC2)NC(=O)[C@H](C)NC(=O)C(=C)NC(=O)[C@H](C)NC(=O)C([C@@H](C)CC)NC2C=Cc3c([C@H](C)O)cc(nc3C2O)C(=O)O[C@@H]4C)n1)C(N)=O` (stereo partly drawn), the Potency result in assay [1] and in assay [2] was “inactive” in each case.
As to `O=C(O)C1CCCN1` (stereo not drawn), the Potency result in assay [1] and in assay [2] was “inactive” throughout.
As to `C=CCSSSCC=C`, the Potency entry in assay [1] and in assay [2] was “inactive” in each case.
On to `CC[C@@H](C(=O)O)C1CC[C@H](C)C([C@@H](C)[C@H](O)[C@H](C)C(=O)[C@H](CC)C2O[C@]3(C=C[C@@H](O)[C@]4(CC[C@@](C)(C5CC[C@](O)(CC)[C@H](C)O5)O4)O3)[C@H](C)C[C@@H]2C)O1` (stereo partly drawn), for which the Potency is 0.0332 µM (active) in assay [3], 14.8 µM (active) in assay [4] and 7.43 µM (active) in assay [6]. In assay [5], the IC50 (viability decrease) was 0.0743 µM (active).
For `CCOC(=O)O[C@]1(C(=O)COC(=O)CC)CC[C@H]2[C@@H]3CCC4=CC(=O)C=C[C@]4(C)[C@H]3[C@@H](O)C[C@@]21C`, the Potency entry in assay [1] and in assay [2] was “inactive” each time.
Turning to `CC(C)NCC1CCc2cc(CO)c([N+](=O)[O-])cc2N1` (stereo not drawn), the Potency result in assay [1] and in assay [2] was “inactive” throughout.
As to `CCC1(Cc2ccc(N)cc2)CCC(=O)NC1=O` (stereo not drawn), the Potency result in assay [3] is “inactive”. In assay [5], the IC50 (viability decrease) entry is “inactive”.
As for `CCCCC(=O)O[C@]1(C(=O)CO)[C@H](C)C[C@H]2[C@@H]3CCC4=CC(=O)C=C[C@]4(C)[C@@]3(F)[C@@H](O)C[C@@]21C`, the Potency result in assay [1] and in assay [2] was “inactive” in each case.
As for `OCCO[C@@H]1[C@@H](O)[C@H](O)[C@@H](CO)O[C@@H]1O`, the Potency result in assay [1] and in assay [2] was “inactive” each time.
For the compound `CC1(C)C(C=C(Cl)Cl)C1C(=O)OCc1cccc(Oc2ccccc2)c1` (stereo not drawn), the Potency result in assay [1] and in assay [2] was “inactive” in each case.
Take `CCCCC(C)(O)C/C=C/[C@H]1[C@H](O)CC(=O)[C@@H]1CCCCCCC(=O)OC` (stereo partly drawn): the Potency result in assay [1] and in assay [2] was “inactive” in each case.
Regarding `CC(=O)Oc1cc(C)c(OC(C)=O)c2ccccc12`, the Potency result in assay [1] and in assay [2] was “inactive” in each case.
Consider `CC[C@@H](C)CCCCC(=O)N[C@@H](CCNCS(=O)(=O)O)C(=O)N[C@H](C(=O)N[C@@H](CCNCS(=O)(=O)O)C(=O)N[C@H]1CCNC(=O)[C@H]([C@@H](C)O)NC(=O)[C@H](CCNCS(=O)(=O)O)NC(=O)[C@H](CCNCS(=O)(=O)O)NC(=O)[C@H](CC(C)C)NC(=O)[C@@H](CC(C)C)NC(=O)[C@H](CCNCS(=O)(=O)O)NC1=O)[C@@H](C)O` (X3-[Dab(CH2SO3H)]T[Dab(CH2SO3H)][Dab][Dab(CH2SO3H)][dL]L[Dab(CH2SO3H)][Dab(CH2SO3H)]T; lactam 4-C), for which the Potency result in assay [1] and in assay [2] was “inactive” in each case.
In the case of `C[C@H]1C[C@H]2[C@@H]3CCC4=CC(=O)C=C[C@]4(C)[C@@]3(F)[C@@H](O)C[C@]2(C)[C@@]1(O)C(=O)CO`, the Potency entry in assay [1] and in assay [2] was “inactive” in each case.
Consider `COC(C(=O)C(O)C(C)O)C1Cc2cc3cc(OC4CC(OC5CC(O)C(O)C(C)O5)C(O)C(C)O4)c(C)c(O)c3c(O)c2C(=O)C1OC1CC(OC2CC(OC3CC(C)(O)C(O)C(C)O3)C(O)C(C)O2)C(O)C(C)O1` (stereo not drawn), for which the Potency result in assay [1] and in assay [2] was “inactive” each time.
In the case of `CCCCC/C=C\C/C=C\CCCCCCCC(=O)O`, the Potency entry in assay [1] and in assay [2] was “inactive” each time.
As for `CC1(C)O[C@@H]2C[C@H]3[C@@H]4CCC5=CC(=O)C=C[C@]5(C)[C@H]4[C@@H](O)C[C@]3(C)[C@]2(C(=O)CO)O1`, the Potency result in assay [1] and in assay [2] was “inactive” in each case.
As to `O=C(O)c1cc(O)c2c(c1)[O][Bi][O]2`, the Potency result in assay [1] and in assay [2] was “inactive” each time.
Turning to `CO[C@H](C(=O)[C@@H](O)[C@@H](C)O)C1Cc2cc3cc(O[C@H]4C[C@@H](O[C@H]5C[C@@H](O)[C@H](O)[C@@H](C)O5)[C@@H](O)[C@@H](C)O4)c(C)c(O)c3c(O)c2C(=O)[C@H]1O[C@H]1C[C@@H](O[C@H]2C[C@@H](O[C@H]3C[C@](C)(O)[C@H](O)[C@@H](C)O3)[C@H](O)[C@@H](C)O2)[C@H](O)[C@@H](C)O1` (stereo partly drawn), the Potency entry in assay [1] and in assay [2] was “inactive” throughout.
Turning to `CC(C)C[C@@H]1NC(=O)[C@H](CCCN)NC(=O)[C@H](C(C)C)NC(=O)[C@@H]2CCCN2C(=O)[C@@H](Cc2ccccc2)NC(=O)[C@H](CC(C)C)NC(=O)[C@H](CCCN)NC(=O)[C@H](C(C)C)NC(=O)[C@@H]2CCCN2C(=O)[C@@H](Cc2ccccc2)NC1=O` (cyclo(V[Orn]L[dF]PV[Orn]L[dF]P)), the Potency in assay [1] was 8.2 µM (active). The Potency result in assay [2] was “inactive”.
Take `O=CCCCC=O`: the Potency entry in assay [1] and in assay [2] was “inactive” each time.
With `CC(=O)N[C@@H](CC(=O)N[C@@H](CCC(=O)O)C(=O)O)C(=O)O`, the Potency result in assay [1] and in assay [2] was “inactive” throughout.
For `NCc1ccccc1CC(=O)N[C@@H]1C(=O)N2C(C(=O)O)=C(CSc3nnnn3CC(=O)O)CS[C@H]12`, the Potency result in assay [1] and in assay [2] was “inactive” throughout.
As to `C=C1CC[C@@H]2[C@](C)(CO)[C@H](O)CC[C@@]2(C)[C@@H]1C/C=C1/C(=O)OC[C@H]1O`, the Potency entry in assay [1] and in assay [2] was “inactive” in each case.
Take `O=C1C(=O)c2ncccc2-c2cccnc21`: the Potency entry in assay [1] is “inactive”. Further, the Potency in assay [2] was 1.16 µM (active).
